Source: PubChem BioAssay
hNpr1 antagonist = blocks ANP-stimulated signaling of human Npr1 receptor. P16066. HEK293 hNpr1 GloSensor cGMP, ANP-stimulated luminescence. Potency, µM (highest dose often 46.3 µM), hits mostly inhibitors. 76,000 tested, 1.6% active; calls by dose curve; note: nearly all actives have a fitted effect of over 60% in size
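Compound pre-incubated 30 min at room temperature on GloSensor-loaded HEK293 cells stably carrying hNpr1 and the pGS-40F cGMP biosensor. Stimulation uses hNppA at 0.1 nM final; luminescence is taken at baseline and 20 min post-agonist.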
HEK cytotox = kills HEK 293 cells | HEK 293 viability, ATP luminescence (CellTiter-Glo), 48-72 h | Potency, µM (highest dose often 115 µM), most hits filed as inhibitors | 94,000 tested, 6.6% active | AID 1345083; note: nearly all actives have a fitted effect of over 60% in size
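ATP-coupled CellTiter-Glo luminescence served as viability read-out, recorded 10 min after reagent addition at room temperature. HEK 293 cells, 250 cells/well, had been incubated with pintool-transferred compound for 48 or 72 hr at 37 degree Celsius.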
FLuc inh = blocks purified firefly luciferase enzyme activity; Potency, µM (highest dose often 115 µM), usual class: inhibitors; 76,000 tested, 2.5% active; purified P. pyralis luciferase, luminescence, biochemical; note: nearly all actives have a fitted effect of over 65% in size
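Purified P. pyralis luciferase (10nM final) in 50mM Tris acetate pH 7.5, 10mM Mg acetate, 0.01% Tween-20, 0.05% BSA with 10uM D-luciferin and 10uM ATP. Compounds titrated qHTS. Luminescence imaged on CCD.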
GPT2 inh = blocks human glutamate pyruvate transaminase 2. Q8TD30. Recombinant GPT2, coupled pyruvate oxidase/HRP Amplex Red fluorescence. Potency, µM (doses to about 57.7 µM), hits mostly inhibitors. 100,000 tested, 0.25% active. AID 1671188; note: nearly all actives have a fitted effect of over 60% in size
Target sequence (Q8TD30 whole entry, looked up): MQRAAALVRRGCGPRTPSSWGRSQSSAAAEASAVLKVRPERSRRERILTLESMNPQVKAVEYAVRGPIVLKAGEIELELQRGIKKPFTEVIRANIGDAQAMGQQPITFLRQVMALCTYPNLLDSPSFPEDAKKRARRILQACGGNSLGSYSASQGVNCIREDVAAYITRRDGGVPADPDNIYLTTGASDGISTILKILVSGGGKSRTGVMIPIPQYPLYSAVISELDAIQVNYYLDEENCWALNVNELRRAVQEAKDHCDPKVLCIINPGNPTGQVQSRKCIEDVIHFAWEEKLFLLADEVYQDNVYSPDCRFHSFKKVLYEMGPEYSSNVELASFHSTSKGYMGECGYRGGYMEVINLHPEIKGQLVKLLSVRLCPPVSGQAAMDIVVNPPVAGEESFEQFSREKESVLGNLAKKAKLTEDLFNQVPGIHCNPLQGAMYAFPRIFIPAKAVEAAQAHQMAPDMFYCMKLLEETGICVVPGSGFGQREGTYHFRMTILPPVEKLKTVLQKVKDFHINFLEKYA
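Fluorescence read-out: pyruvate from GPT2 turnover coupled to pyruvate oxidase, HRP and Amplex Red (0.2mM ThPP, 0.2U/mL PO and HRP, 50uM Amplex final). Substrates 250uM a-KG, 2mM L-alanine; enzyme 10ng/uL; 30 min RT.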
NIH3T3 tox = kills NIH 3T3 cells; Potency, µM (highest dose often 96.7 µM), hits mostly inhibitors; 94,000 tested, 4.3% active; NIH 3T3 viability, CellTiter-Glo ATP luminescence, 48-72 h; note: nearly all actives have a fitted effect of over 55% in size
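Cytotoxicity was measured by CellTiter-Glo ATP luminescence after 48 or 72 h compound exposure at 37 °C. Mouse NIH 3T3 fibroblasts were seeded at 400 cells/well and dosed by 23 nL pin transfer.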
Each line names hits and unclear results; the compound was inactive in the other large screens. Compounds with a hit are over-represented: about 10% of the library has one in this group of screens. Unless noted, calls come from the whole dose curve; as a rule, active = well fitted curve in the direction sought with a large enough effect; inconclusive = small, poorly fitted or top-dose-only effect, or another doubt; inactive = no such curve, though single readings can be large; an effect the other way counts as inactive or inconclusive.

Cc1cccc(S(=O)(=O)N2C[C@@H]3CCCN4CCC[C@@H]([C@H]34)[C@H]2CCCC(=O)N2CCOCC2)c1	none
COc1ccc(C(=O)NC2CCN(c3cc(-c4ccc(Cl)cc4)[nH]n3)C2)c(C)c1 (centres undefined)	HEK cytotox inconclusive, NIH3T3 tox inconclusive
COc1cccc(-c2cc(C(=O)NCc3cccc(Cl)c3)c3cnn(C)c3n2)c1	HEK cytotox inconclusive, NIH3T3 tox 22µM (no result: hNpr1 antagonist, FLuc inh, GPT2 inh)
O=C(Cc1ccccc1)N1CCC2(CC1)CC(c1cccc(C(F)(F)F)c1)=NO2	HEK cytotox 45µM, NIH3T3 tox inconclusive (no result: hNpr1 antagonist, FLuc inh, GPT2 inh)
COc1cccc(CN2CCc3c(cc(C(=O)Nc4ccc(F)cc4C)n3C)C2)c1	HEK cytotox inconclusive, FLuc inh 25µM, NIH3T3 tox inconclusive
COc1cccc(NC(=O)N[C@H]2[C@H](O)[C@@H](N3CCC(Cc4ccccc4)CC3)[C@@H]3OC[C@H]2O3)c1	HEK cytotox inconclusive, NIH3T3 tox inconclusive
CCc1[nH]c2c(CNC(=O)c3n[nH]c4c3CCC4)cc(C)cc2c1C	HEK cytotox 35µM, NIH3T3 tox 35µM
COCC1CCN(S(=O)(=O)N2CCCCC2CCc2ccccc2)CC1 (centres undefined)	HEK cytotox 45µM, NIH3T3 tox inconclusive
O=C(NC1CCCCC1)c1nc2cccnc2n(CCc2ccccc2)c1=O	HEK cytotox inconclusive (no result: hNpr1 antagonist, FLuc inh)
Cc1ccccc1[C@H]1C[C@@H](O)[C@@H](O)[C@@H]1NS(=O)(=O)c1ccc(C(F)(F)F)cc1	HEK cytotox 100µM
CN(C)C(=O)CCc1ccc(CC2CCN(C(=O)CCC3CCCC3)CC2)cc1	HEK cytotox 25.1µM, NIH3T3 tox inconclusive (no result: hNpr1 antagonist, FLuc inh)
COC(=O)[C@H](Cc1ccc(OC)cc1)NC(=O)[C@H]1CN(S(=O)(=O)c2ccccc2)CCN1S(=O)(=O)c1ccccc1	NIH3T3 tox inconclusive
O=C(c1ccc2[nH]ccc2c1)N1CCN(C(=O)c2nnn3c2COC(c2ccccc2)C3)CC1 (centres undefined)	HEK cytotox 79µM
COCC(=O)N[C@H]1C[C@@H](Cc2cc(CN(C)c3ccccc3)on2)C1(C)C	HEK cytotox 45µM, GPT2 inh inconclusive, NIH3T3 tox inconclusive
CCOC(=O)c1ccccc1NC(=O)CN1C(=O)NC(c2ccc(Cl)cc2)C2=C1COC2=O (centres undefined)	HEK cytotox inconclusive, NIH3T3 tox 40µM
COCCCn1c(=O)c(C(=O)NCC(F)F)nc2cccnc21	none (no result: hNpr1 antagonist, FLuc inh)
COc1cccc(NC(=O)COc2ccc(-c3nnc4n3CCCC4)cc2)c1	GPT2 inh inconclusive
Cc1nc(CNC(=O)c2ccc3oc(-c4cccc(F)c4)nc3c2)cs1	HEK cytotox inconclusive, FLuc inh 32µM
O=C(NCc1ccc(F)cc1)c1cc(-c2ccc[nH]2)n[nH]1	hNpr1 antagonist inconclusive
CN1[C@@H](CCC(=O)N2CCN(c3ccccc3)CC2)CNC(=O)[C@@H]2[C@H]1CCN2Cc1ccccc1	HEK cytotox inconclusive, NIH3T3 tox inconclusive
CN1CCC(N2C[C@@H]3C[C@H]2C(=O)N(Cc2cccnc2)c2ccccc2O3)CC1	none
Cc1cc(C)cc(-n2ncc3c2CCCC3NC(=O)CCn2nnnc2C)c1 (centres undefined)	none
O=C(CCCc1ccccc1)N1CCCCCC1c1nc(C2CC2)no1 (centres undefined)	HEK cytotox 50µM, NIH3T3 tox inconclusive
O=C(CCC1CCN(C(=O)c2ccccn2)CC1)N1CCC(Cc2ccccc2)CC1	HEK cytotox inconclusive
O=C(NCc1ccc2c(c1)OCO2)c1nc(-c2ccc(Cl)cc2)c2cnccn12	FLuc inh 25µM
COc1cc(CN(C)C(=O)c2c(C)noc2-c2ccc(C(C)(C)C)cc2)cc(OC)c1OC	HEK cytotox 40µM, NIH3T3 tox inconclusive
OCc1cccc(-c2cc3c(cn2)CN(CCc2ccccc2)CCN3)c1	HEK cytotox inconclusive, NIH3T3 tox inconclusive
N#Cc1ccc(C(=O)N2C[C@@H](Oc3ccccc3)C[C@H]2C(=O)N2CCCC2)cc1	none
COc1ccc(CN2CCc3nc(C(=O)Nc4ccc(Cl)cc4)oc3CC2)cn1	hNpr1 antagonist 4µM, HEK cytotox inconclusive, FLuc inh inconclusive, NIH3T3 tox inconclusive
O=C(NCC1CCCO1)c1ccc2oc(-c3ccc(C(F)(F)F)cc3)nc2c1 (centres undefined)	hNpr1 antagonist inconclusive, HEK cytotox 17.8µM, GPT2 inh inconclusive
Cc1ccc(-c2cc(C(=O)NCc3cccc(Cl)c3)c3cnn(C)c3n2)c(C)c1	HEK cytotox 32µM, NIH3T3 tox inconclusive (no result: hNpr1 antagonist, FLuc inh)
COc1cc([C@H]2Oc3cc([C@H]4Oc5cc(O)cc(O)c5C(=O)[C@H]4O)ccc3O[C@H]2CO)ccc1O	GPT2 inh 12.2µM (no result: hNpr1 antagonist, HEK cytotox, FLuc inh, NIH3T3 tox)
COCCN1CCCN(C(=O)c2cccc(F)c2)c2ccccc21	HEK cytotox inconclusive
Cc1ccc(CC(=O)N2CCC(c3n[nH]c(=O)n3-c3ccc(C)cc3)CC2)cc1	NIH3T3 tox inconclusive
